{"source": "PubChem BioAssay (NCATS)", "note": "Inconclusive results are not listed. Where a call stands in place of a potency, no number is given. The source made the active and inactive calls. Calls follow the shape of the dose curve; as a rule, active = well fitted inhibition curve with a large enough effect; inconclusive = small, poorly fitted or top-dose-only effect; inactive = no such curve, though single readings can be large or run the other way. Potency is read from the fitted curve at half-maximal effect."}
{"experiment": "Primary qHTS for inhibitors of nuclear receptor binding SET domain protein 2 (NSD2) in an RCH-ACV wild type WT cells (2C) (AID 1645877); also: nearly all actives have a fitted effect of over 70% in size", "conditions": "RCH-ACV NSD2 WT (2C) viability, CellTiter-Glo, 72 h; series mostly up to 44.9 µM"}
{"smiles": "COc1ccc(OC2OC(CO[C@@H]3O[C@@H](C)[C@H](O)[C@@H](O)[C@H]3O)C(O)C(O)C2O)cc1OC", "note": "(stereo partly drawn)", "Potency": "inactive"}
{"smiles": "O=C(/C=C/c1ccc(O)c(O)c1)O[C@H]1[C@H](OC2CCCCC2O)O[C@H](CO)[C@@H](O)[C@@H]1O", "note": "(stereo partly drawn)", "Potency": "inactive"}
{"smiles": "CC(O)C1NC(=O)C2CCCN2C1=O", "note": "(stereo not drawn)", "Potency": "inactive"}
{"smiles": "C[C@@H]1O[C@@H](O[C@H]2[C@@H]3C=CO[C@@H](O[C@@H]4O[C@H](CO)[C@@H](O)[C@H](O)[C@H]4O)[C@@H]3[C@@]3(CO)O[C@@H]23)[C@H](O)[C@H](OC(=O)/C=C/c2ccc(O)c(O)c2)[C@H]1O", "Potency": "inactive"}
{"smiles": "CC(=O)OC[C@]12[C@@H](OC(=O)c3ccoc3)C[C@@H]3[C@@H](OC(C)=O)[C@]1(OC3(C)C)[C@@](C)(O)C[C@H](OC(=O)c1ccoc1)[C@@H]2OC(=O)c1ccoc1", "Potency": "inactive"}
{"smiles": "CC(=O)OCC1OC(OC2COC(OC3COC(OC4C(OC5C(CO)OC(OC6CCC7(C)C(CCC8(C)C7CC=C7C9CC(C)(C)CCC9(C(=O)OC9OC(CO)C(O)C(O)C9OC9OCC(OC%10OCC(O)(CO)C%10O)C(O)C9O)C(O)CC78C)C6(C)C)C(O)C5O)OCC(O)C4O)C(O)C3O)C(O)C2O)C(OC(=O)/C=C/c2ccccc2)C(O)C1OC(C)=O", "note": "(stereo not drawn)", "Potency": "1.99 µM (active)"}
{"smiles": "CC(=O)OC12CC(C)C(O)C1/C=C(/COC1OC(CO)C(O)C(O)C1O)CCC1C(/C=C(\\C)C2=O)C1(C)C", "note": "(stereo not drawn)", "Potency": "inactive"}
{"smiles": "O=C(/C=C/c1ccc(O)cc1)OC[C@H]1O[C@@H](O/C(=C\\c2ccccc2)C(=O)O)[C@H](O)[C@@H](O)[C@@H]1O", "Potency": "inactive"}
